Test results from PubChem BioAssay AID720597 (Broad Institute, 2013).
Measured potencies and affinities stand elsewhere.

biological target: NAD-dependent protein deacylase sirtuin-5, mitochondrial (Homo sapiens) (UniProt Q9NXA8); assay: blockers of sirtuin-5 peptide desuccinylation – biochemical, fluorescence imaging, cherry-pick, set 6, dose response (AID 720597); conditions: Purified SirT5, succinyl-peptide-AMC/trypsin fluorescence; series mostly up to 15 µM; activity change, negative = inhibition: at the top concentration;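 further: lower AMC signal can also come from blocking the trypsin step; 0% = median of neutral control wells and -100% = median of positive control wells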
Sequence (Q9NXA8 whole entry, looked up): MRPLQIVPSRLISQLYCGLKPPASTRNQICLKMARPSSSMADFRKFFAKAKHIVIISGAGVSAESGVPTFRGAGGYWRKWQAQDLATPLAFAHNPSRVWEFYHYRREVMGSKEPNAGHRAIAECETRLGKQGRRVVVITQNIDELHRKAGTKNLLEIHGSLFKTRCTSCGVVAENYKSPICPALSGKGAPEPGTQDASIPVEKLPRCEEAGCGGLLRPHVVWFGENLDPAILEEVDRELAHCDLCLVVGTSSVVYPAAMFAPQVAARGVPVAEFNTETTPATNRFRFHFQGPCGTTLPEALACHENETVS

Activity change, negative = inhibition, inactive:
COc1ccc(NC(=O)Nc2ccc3c(c2)C(=O)N([C@H](C)CO)C[C@@H](C)[C@@H](CN(C)Cc2ccccc2)OCCCC[C@H](C)O3)cc1 -10.3%
COc1cccc(NC(=O)N(C)C[C@@H]2OCc3cn(nn3)CCCC(=O)N([C@H](C)CO)C[C@H]2C)c1 -2.5%
Cc1ccc(S(=O)(=O)Nc2ccc3c(c2)C(=O)N([C@@H](C)CO)C[C@H](C)[C@H](CN(C)Cc2ccc(C(F)(F)F)cc2)OCCCC[C@@H](C)O3)cc1 -7.33%
COc1ccc(S(=O)(=O)Nc2ccc3c(c2)C(=O)N([C@@H](C)CO)C[C@@H](C)[C@H](CN(C)Cc2ccc(-c4ccccc4)cc2)O3)cc1 -10.6%
O=C(CCN1CCCCC1)N[C@H]1CC[C@@H](CC(=O)N2CCC(Cc3ccccc3)CC2)O[C@@H]1CO -14.1%
Cc1ccc(S(=O)(=O)Nc2ccc3c(c2)C(=O)N([C@@H](C)CO)C[C@H](C)[C@H](CN(C)S(=O)(=O)c2ccccc2)OCCCC[C@@H](C)O3)cc1 5.12%
CCN1[C@@H]2c3ccc(-c4cccc(F)c4)c(=O)n3C[C@@H]2[C@@H](CO)[C@@H]1C(=O)N[C@H](C)c1ccccc1 19.1%
O=C1CN(S(=O)(=O)c2ccccc2)C[C@@H]2[C@H](c3ccc(C#Cc4ccccc4)cc3)[C@H](CO)N12 3.33%
O=C(CC1CC1)N1[C@@H](CO)[C@@H]2c3ccccc3N(S(=O)(=O)c3ccc(F)cc3)C[C@@H]21 -7.04%
C[C@@H]1CN([C@H](C)CO)C(=O)c2cc(NC(=O)CCC(F)(F)F)ccc2O[C@H]1CN(C)Cc1ccc(Oc2ccccc2)cc1 5.72%
C[C@@H]1CCCCO[C@@H](CN(C)C(=O)C2CCCCC2)[C@H](C)CN([C@@H](C)CO)C(=O)c2cc(NC(=O)Nc3ccc(F)cc3)ccc2O1 -14.3%
O=C(C[C@@H]1C[C@H]2c3cc(NC(=O)Nc4ccc(C(F)(F)F)cc4)ccc3O[C@H]2[C@H](CO)O1)NCc1ccc2c(c1)OCO2 -16.5%
C[C@@H]1CN([C@@H](C)CO)S(=O)(=O)c2ccc(C#Cc3ccc(F)cc3)cc2O[C@H]1CN(C)S(=O)(=O)c1ccc(F)cc1 -1.34%
Cc1ccc(S(=O)(=O)Nc2ccc3c(c2)CC(=O)N([C@@H](C)CO)C[C@@H](C)[C@H](CN(C)Cc2ccc(Oc4ccccc4)cc2)O3)cc1 -17%
C[C@H]1CN([C@@H](C)CO)S(=O)(=O)c2ccc(/C=C/c3ccccc3)cc2O[C@H]1CN(C)C(=O)NC1CCCC1 2.54%
CNC[C@@H]1Oc2ccc(NC(=O)Nc3ccc(F)cc3)cc2CC(=O)N([C@H](C)CO)C[C@@H]1C 9.57%
C[C@@H]1CCCCO[C@H](CN(C)S(=O)(=O)c2ccc(Cl)cc2)[C@H](C)CN([C@@H](C)CO)C(=O)c2cc(N(C)C)ccc2O1 -28.7%
C[C@@H]1CN([C@H](C)CO)C(=O)c2cc(NS(=O)(=O)c3ccc(Cl)cc3)ccc2O[C@@H](C)CCCCO[C@@H]1CN(C)Cc1ccccc1 -26.9%
CN(C)CC#Cc1ccc([C@@H]2[C@@H](CO)N3CCCCN(C(=O)CN(C)C)C[C@H]23)cc1 -9.95%
Cc1noc(C)c1NC(=O)Nc1cccc2c1O[C@@H](CN(C)Cc1ccc(Oc3ccccc3)cc1)[C@H](C)CN([C@H](C)CO)C2=O -7.07%
C[C@@H]1CN([C@H](C)CO)C(=O)c2cc(C#CCN(C)C)cnc2O[C@@H]1CN(C)Cc1ccncc1 17.4%
C[C@H](CO)N1C[C@H](C)[C@H](CN(C)C(=O)NC2CCCCC2)Oc2cc(/C=C/c3ccccc3)ccc2S1(=O)=O 16.9%
O=C(c1ccc(F)cc1)N1CC(=O)N2[C@H](C1)[C@H](c1ccc(C#CCC3CCCC3)cc1)[C@@H]2CO -22.1%
C[C@@H]1CN([C@@H](C)CO)S(=O)(=O)c2ccc(/C=C/c3ccccc3)cc2O[C@@H]1CN(C)C(=O)C1CC1 7.63%
COc1ccc(S(=O)(=O)Nc2ccc3c(c2)C(=O)N([C@@H](C)CO)C[C@H](C)[C@H](CN(C)Cc2ccc(C(F)(F)F)cc2)OCCCC[C@@H](C)O3)cc1 -19.8%
C[C@H](CO)N1C[C@H](C)[C@H](CN(C)S(=O)(=O)c2ccc(F)cc2)Oc2cc(C#Cc3ccc(F)cc3)ccc2S1(=O)=O 38.2%
O=C(C[C@@H]1CC[C@@H]2[C@H](COC[C@@H](O)CN2Cc2ccc3c(c2)OCO3)O1)N1CCOCC1 -7.73%
CN(C)Cc1cn(CC[C@H]2CC[C@@H](NC(=O)Nc3ccccc3F)[C@@H](CO)O2)nn1 7.23%
C[C@H](CO)N1C[C@H](C)[C@@H](CN(C)Cc2ccccc2)Oc2ccc(N(C)C)cc2C1=O 29.6%
COc1ccc(NC(=O)N(C)C[C@@H]2Oc3ccc(NS(=O)(=O)c4ccc(F)cc4)cc3C(=O)N([C@H](C)CO)C[C@@H]2C)cc1 15%
C[C@@H]1CN([C@H](C)CO)C(=O)c2cc(NS(=O)(=O)c3cn(C)cn3)ccc2O[C@H]1CN(C)C(=O)Nc1ccccc1 -8.96%
OC[C@H]1[C@@H](c2ccc(-c3cccc(F)c3)cc2)[C@H]2CN(CCC(F)(F)F)CCCCN21 23%
C[C@H](O)C#Cc1cnc2c(c1)C(=O)N([C@H](C)CO)C[C@H](C)[C@@H](CN(C)CC1CCCC1)O2 -9.66%
C[C@H]1CN([C@@H](C)CO)S(=O)(=O)c2ccc(C#CC3CC3)cc2O[C@H]1CN(C)C(=O)c1ccccn1 0.87%
COc1cccc(S(=O)(=O)N(C)C[C@@H]2Oc3cc(C4=CCCCC4)ccc3S(=O)(=O)N([C@@H](C)CO)C[C@@H]2C)c1 -2.52%
C[C@H](CO)N1C[C@H](C)[C@@H](CN(C)Cc2ccc(Oc3ccccc3)cc2)Oc2c(NC(=O)CCCCCC(=O)Nc3ccccc3N)cccc2C1=O -17.5%
Cc1ccc(S(=O)(=O)N(C)C[C@@H]2OCCCC[C@H](C)Oc3ccc(NS(=O)(=O)c4ccc(Cl)cc4)cc3C(=O)N([C@@H](C)CO)C[C@H]2C)cc1 -0.777%
O=C(C1CCCC1)N1CC2(C1)[C@H](c1ccccc1)[C@@H](CO)N2Cc1ccc(Cl)cc1 -8.55%
Cc1ccc(S(=O)(=O)Nc2ccc3c(c2)C(=O)N([C@H](C)CO)C[C@@H](C)[C@H](CN(C)Cc2ccc(Cl)c(Cl)c2)OCCCC[C@H](C)O3)cc1 0.114%
